Screens deposited in PubChem BioAssay by Broad Institute.
C diff growth – C. difficile growth inhibitors, primary screen, HTS. AID 1259249, 2017. growth activity, negative = inhibition, % at 16 µg/mL (by protocol). 86,000 tested, 0.25% active. Clostridium difficile clinical isolate growth, OD600, 24 h; active compounds read low;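 active = mean growth activity at or below -80% and every replicate also at or below -80%; inconclusive = mean at or below -80% but some replicate above -80%; inactive = mean growth activity above -80%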;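 also: 0% = DMSO wells and -100% = levofloxacin 16 µg/mL wells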
Pf Dd2 growth – P. falciparum Dd2 growth inhibitors, primary screen, SYBR Green fluorescence, single dose replicates | 72 h; active compounds read low | activity change, % at 10 µM | 94,000 tested, 2.3% active; in the data active = activity change below about -80%; inconclusive = no clear call, values can overlap the other calls
T cruzi growth-1 – T. cruzi intracellular proliferation inhibitors, primary screen, cell-based, beta-gal Tulahuen parasites, NIH3T3 host, luminescence | T. cruzi beta-gal in NIH3T3, GalScreen luminescence, 90 h | inhibition, % at 8.34 µM | 77,000 tested, 5.9% active;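 active = mean inhibition above about 93%, with at least 55% of replicates each passing it, limit read from the data, passing the limit was not always enough; inconclusive = only one of those two conditions holds; inactive = neither condition holds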
T cruzi growth-2 – T. cruzi intracellular proliferation inhibitors, confirmation, cell-based, NIH3T3 host, beta-gal parasite, luminescence, cherry-pick | shares compounds with T cruzi growth-1 | T. cruzi beta-gal in NIH3T3, GalScreen luminescence, 90 h | inhibition, % at 8.35 µM | 5,600 tested, 72% active | AID 651739, 2012;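 active = mean replicate inhibition above about 95% and at least 55% of replicates individually reaching it, limit read from the data; inconclusive = only one of the two criteria is met; inactive = neither criterion is met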
T cruzi growth-3 – inhibitors of intracellular T. cruzi replication, confirmation, NIH3T3 host cells, beta-gal parasites, cherry-pick, set 2; shares compounds with T cruzi growth-1; T. cruzi beta-gal in NIH3T3, GalScreen luminescence, 90 h; inhibition, % at 2.09 µM; 5,600 tested, 21% active;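 active = mean inhibition above about 95%, with at least 55% of replicates also reaching it, limit read from the data; inconclusive = meets just one of the two conditions; inactive = meets neither condition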;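 also: plate controls were neutral control median for no effect and positive control median for full effect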
NIH3T3 tox – cytotoxicity in mouse NIH/3T3 fibroblasts, confirmation, cytotoxicity control for T. cruzi proliferation inhibitor project, cell-based, cherry-pick, single point; shares compounds with T cruzi growth-1; NIH/3T3 viability, CellTiter-Glo ATP luminescence, 90 h; 5,600 tested, 14% active; cytotoxicity (signal decrease), % at 8.35 µM; AID 651742, 2012;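 active = mean signal decrease across replicates above about 35% based on untreated-well scatter, with enough replicates individually passing, limit read from the data; inconclusive = no rule stated though some were filed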;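 also: 0% = median of neutral control wells and 100% = median of positive control wells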
NIH3T3 tox 2 – NIH/3T3 fibroblast cytotoxicity, confirmation, cytotoxicity control, cell-based, cherry-pick, single point, set 2 | shares compounds with T cruzi growth-1 | NIH/3T3 viability, CellTiter-Glo ATP luminescence, 90 h | inhibition, % at 24.9 µM | 5,600 tested, 56% active | AID 651744, 2012;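 active = mean loss of cell viability signal at or above a set limit, and enough replicates individually reaching it; inconclusive = meets only the mean limit or only the replicate share; inactive = meets neither condition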;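 also: 0% = median of neutral control wells and 100% = median of positive control wells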
An asterisk follows results filed as active; ? = inconclusive; nt = no result given. Sampled rows, rich in hits. Any-hit rate of the full collection: about 6.7%.

SMILES	C diff growth	Pf Dd2 growth	T cruzi growth-1	T cruzi growth-2	T cruzi growth-3	NIH3T3 tox	NIH3T3 tox 2
CCCN1C[C@@H](C)[C@@H](OC)CN(C)C(=O)c2ccc(NC(=O)Nc3ccccc3F)cc2OC[C@@H]1C	nt	-24	-27	nt	nt	nt	nt
CC(=O)N1[C@H](CO)[C@@H](c2ccccc2)[C@@H]1CN(C)C(=O)c1ccccc1F	3	0	24	nt	nt	nt	nt
C[C@@H]1CCCCO[C@H](CN(C)S(=O)(=O)c2cccs2)[C@H](C)CN([C@@H](C)CO)C(=O)c2cc(NC(=O)CCCN(C)C)ccc2O1	1	-9	39	nt	nt	nt	nt
CCC(=O)N(C)C[C@H]1Oc2cc(C#CC3CCCCC3)ccc2S(=O)(=O)N([C@@H](C)CO)C[C@@H]1C	-9	-68	104	nt	nt	nt	nt
O=C(O)C[C@H]1C[C@H]2c3cc(NC(=O)NC4CCCCC4)ccc3O[C@H]2[C@H](CO)O1	1	-5	-56	nt	nt	nt	nt
O=C(C[C@@H]1C[C@@H]2c3cc(NC(=O)Nc4ccccc4)ccc3O[C@@H]2[C@H](CO)O1)NCc1ccccc1	-14	-46	59	nt	nt	nt	nt
C[C@H](O)C#Cc1ccc2c(c1)O[C@@H](CN(C)Cc1ccncc1)[C@@H](C)CN([C@@H](C)CO)S2(=O)=O	-2	-18	66	nt	nt	nt	nt
C[C@H]1CN([C@@H](C)CO)S(=O)(=O)c2ccc(C#CCN(C)C)cc2O[C@H]1CN(C)Cc1ccccn1	-6	-18	92*	?	52	6	?
COc1cccc(CN2[C@H](CO)[C@H](c3ccccc3)C23CN(C(=O)C2CCCCC2)C3)c1	14	9	nt	nt	nt	nt	nt
C[C@@H]1CN([C@H](C)CO)S(=O)(=O)c2ccc(C#CC3CC3)cc2O[C@@H]1CN(C)Cc1ccccc1	-2	-40	-6	nt	nt	nt	nt
O=C(Cc1ccccn1)N[C@H]1CC[C@@H](CCNC(=O)c2cc(Cl)cc(Cl)c2)O[C@@H]1CO	nt	4	-9	nt	nt	nt	nt
CC(=O)N(C)C[C@H]1Oc2cc(-c3cccnc3)ccc2S(=O)(=O)N([C@H](C)CO)C[C@H]1C	nt	34	-203	nt	nt	nt	nt
O=C(C[C@H]1C=C[C@H](NC(=O)Nc2cc(F)ccc2F)[C@H](CO)O1)NCc1ccccn1	0	24	-3	nt	nt	nt	nt
C[C@@H]1CCCCO[C@H](CN(C)C(=O)c2ccncc2)[C@@H](C)CN([C@H](C)CO)C(=O)c2cc(NC(=O)CCCCCC(=O)Nc3ccccc3N)ccc2O1	2	9	7	nt	nt	nt	nt
C[C@H](CO)N1C[C@H](C)[C@H](CN(C)C(=O)CCC(F)(F)F)OCCCC[C@H](C)Oc2ccc(NS(=O)(=O)c3ccc(Cl)cc3)cc2C1=O	5	-6	103*	109*	57	-5	7
C[C@H](CO)N1C[C@H](C)[C@@H](CN(C)C(=O)Nc2cccc3ccccc23)OCCCC[C@H](C)Oc2ccc(NS(=O)(=O)c3cccs3)cc2C1=O	5	-68	102*	106*	56	-20	-24
C[C@@H]1CN([C@@H](C)CO)C(=O)c2cccc(NC(=O)C3CCOCC3)c2O[C@@H]1CN(C)Cc1ccc(Oc2ccccc2)cc1	5	-44	42	nt	nt	nt	nt
O=C(Nc1ccc(F)cc1)Nc1ccc2c(c1)[C@H]1C[C@@H](CC(=O)N3CCCCC3)O[C@@H](CO)[C@H]1O2	2	-67	111*	18	-5	-7	-1
COc1ccccc1-c1ccc([C@H]2[C@H]3CN(C(=O)NC4CCCC4)CCCCN3[C@H]2CO)cc1	3	10	69	nt	nt	nt	nt
CCC(=O)N1CC[C@@H]2[C@H](CO)Nc3ccc(-c4ccc(C(=O)N(C)C)cc4)cc3[C@@H]21	-7	-12	108*	101*	57	3	-2
C[C@@H]1CN([C@@H](C)CO)C(=O)CCCn2cc(nn2)CO[C@H]1CN(C)Cc1ccccc1	6	13	121*	-101	-67	-24	-13
